Mtb hypoxia inh – PubChem AID 1159583; M. tuberculosis hypoxia-regulated fluorescent reporter, fluorescence; fluorescence inhibition, % (test concentration not listed); actives 0.1% (n = 300,000); in the data active means fluorescence inhibition mostly above about 23%, no sharp cut-off; inactive means mostly below about 17%
PrP 5UTR inh – inhibition of PrP 5' UTR reporter expression; cell-based PrP 5' UTR mRNA reporter, plate reader; inhibition, % (test concentration not listed); actives 0.35% (n = 340,000); AID 488862, 2010; in the data active means inhibition above about 52%; further: 0 = median of the neutral control wells
MazEF act – activators of E. coli MazEF toxin-antitoxin RNase, primary screen, biochemical, fluorescence, uHTS; FAM/BHQ RNA-DNA oligo cleavage fluorescence, 5 h; activation, % at 20 µM; actives 0.32% (n = 350,000); AID 504720, 2011; in the data active means activation above about 50%
PrPC TRFRET – inhibitors of human cell surface prion protein PrPC, primary screen, cell-based, TR-FRET. Major prion protein (Homo sapiens), P04156. TR-FRET read-out. inhibition, % at 13.8 µM. actives 0.43% (n = 370,000). AID 720596, 2013; in the data active means inhibition above about 24%; further: 0% = median of the test wells and 100% = reference compound wells
VHR inh abs – VHR1 phosphatase inhibitors, primary screen, biochemical, absorbance, uHTS; AID 1654, 2009; actives 0.52% (n = 290,000); Dual specificity protein phosphatase 3 (Homo sapiens), P51452; inhibition, % at 13.3 µM; recombinant VHR phosphatase, pNPP absorbance; in the data active means inhibition above about 50%
SARS 3CLpro inh – SARS-CoV 3CLpro protease inhibitors, primary screen, biochemical, quenched FRET; recombinant SARS-CoV 3CLpro, quenched FRET peptide cleavage; Replicase polyprotein 1ab (Severe acute respiratory syndrome coronavirus), P0C6X7; AID 1706, 2009; actives 0.14% (n = 290,000); inhibition, % at 6 µM; in the data active means inhibition above about 12%
PrPC confirm – confirmation of inhibitors of cell surface human prion protein, confirmation, cell-based, TR-FRET | cell surface PrPC level | actives 65% (n = 1,500) | inhibition, % at 13.8 µM | AID 743200, 2013 | shares compounds with PrPC TRFRET; in the data active means inhibition above about 25%
LD9 tox – cytotoxicity in LD9 cells, cytotoxicity control for cell surface PrPc inhibitor project, cell-based, luminescence, high throughput; AID 743201, 2013; actives 29% (n = 1,500); shares compounds with PrPC TRFRET; luminescence viability; inhibition, % at 13.8 µM; in the data active means inhibition above about 9.5%
Numbers without * were called inactive; . = not tested or not shown. Compounds with a hit are over-represented: about 1.5% of the library has one in this group of screens.

SMILES | Mtb hypoxia inh | PrP 5UTR inh | MazEF act | PrPC TRFRET | VHR inh abs | SARS 3CLpro inh | PrPC confirm | LD9 tox
Cc1cc(NC(=O)CSc2nc(-c3ccccc3)c(C#N)c(=O)[nH]2)no1 | 4.9 | -4.2 | -0.1 | 41.2* | 35.7 | 2.9 | 55.9* | -5.1
COc1ccc(NC(=O)CN(C)S(=O)(=O)c2ccc(Cl)cc2)c([N+](=O)[O-])c1 | 1.9 | . | 14.4 | . | 10.5 | 2.2 | . | .
CC(C)(C)c1nc(SCC(=O)NC2CCCC2)c2ccccc2n1 | -6.4 | 10.4 | -21.8 | 22.9 | 17.0 | -3.1 | . | .
CCCC(=O)Nc1cccc(S(=O)(=O)N(C)c2ccccc2)c1 | -5.1 | -6.8 | 6.2 | -1.1 | -2.7 | -0.4 | . | .
Nc1nc(-c2cccs2)c(-c2cccs2)s1 | -1.0 | -9.1 | -6.4 | 24.8* | 6.0 | -0.2 | 19.8 | -0.8
Cc1cccc(C=NN2CCN(c3ccccc3)CC2)c1 | 9.8 | . | . | . | . | . | . | .
Cc1nn(-c2ccccc2)c(Cl)c1C1C(C#N)=C(N)Oc2c1c(=O)oc1ccccc21 (stereo unspecified) | . | -16.7 | 6.7 | 35.6* | 13.5 | 0.5 | 10.2 | 2.6
O=C(NN=Cc1ccncc1)c1cccc(S(=O)(=O)Nc2ccc(Cl)cc2)c1 | 3.2 | . | . | . | . | . | . | .
O=C(CNC(=O)c1cccs1)NN=Cc1ccco1 | 8.4 | . | . | . | . | . | . | .
CCOC(=O)C(CC)n1cnc2c(nnn2-c2ccc(C)cc2)c1=O (stereo unspecified) | 4.0 | -26.7 | 5.6 | 4.2 | 33.8 | 1.2 | . | .
Cc1nn(-c2ccccc2)c(N2CCCC2)c1C=NNC(=O)c1cc(-c2ccccn2)nc2ccccc12 | 4.1 | . | . | . | . | . | . | .
CCCc1nc(SCC(=O)NC2CCCC2)c2ccccc2n1 | 10.1 | -29.0 | 5.0 | 34.4* | 15.8 | -0.7 | 43.1* | -11.7
Cc1ccc(NC(=O)CSc2ccccn2)cc1S(=O)(=O)N1CCOCC1 | -2.4 | -1.9 | 8.1 | -2.9 | 9.6 | 0.6 | . | .
O=C1N/C(=N/N=Cc2ccc(F)cc2)SC1c1ccccc1 (stereo unspecified) | -0.8 | . | . | . | . | . | . | .
CC(C)CC(N)c1csc(Nc2cnccn2)n1 (stereo unspecified) | . | . | . | 31.4* | . | . | 25.5* | -5.1
O=[N+]([O-])c1c(Nc2cccc(O)c2)cc(Cl)c2nonc12 | . | -27.5 | 5.9 | 84.6* | 15.4 | -1.0 | 92.3* | 98.5*
CCOC(=O)NC(=O)CSc1cc(C)c2cc(C)cc(C)c2n1 | 8.4 | -24.6 | -2.2 | 42.3* | 19.9 | -1.6 | 57.5* | -2.3
O=C(CCc1ccccc1)Nc1cccc(NC(=O)CCc2ccccc2)c1 | 1.9 | . | -9.2 | 25.5* | 18.6 | 2.1 | 11.4 | -3.7
O=C(CC1CC=CCC(Cc2ccc(F)cc2)C(=O)OCC(c2ccccc2)NC1=O)NCCO (stereo unspecified) | 19.2 | . | . | . | . | . | . | .
CC(=O)NC(c1ccc(Cl)cc1Cl)c1ccc2cccnc2c1O (stereo unspecified) | . | 21.7 | 1.0 | 31.7* | 11.4 | 2.8 | 34.9* | 30.7*
Cc1nc2nc(SCC(=O)NCCCN3CCCCCC3)nn2c(C)c1Cc1ccccc1 | 0.9 | -16.7 | 6.2 | -11.7 | 17.1 | -0.8 | . | .
CCOC(=O)c1sc(Nc2nc3c(OC)cccc3s2)cc1C | 9.7 | -17.2 | 3.5 | 40.0* | -9.7 | 2.0 | 47.5* | -6.5
CC(=NNC(=O)c1nnn(-c2nonc2N)c1C)c1ccc(-c2ccccc2)cc1 | 3.2 | . | . | . | . | . | . | .
CC1CCCCC1Nc1nc2ccc(Cl)cc2n2cnnc12 (stereo unspecified) | 0.6 | 1.2 | -0.6 | 34.0* | -23.8 | 4.8 | 18.3 | -0.9
O=C(Nc1ccc(Br)cn1)c1ccc(Br)s1 | 9.7 | -82.1 | 22.7 | 28.3* | 14.6 | 8.0 | 43.9* | -3.4
SMILES | Mtb hypoxia inh | PrP 5UTR inh | MazEF act | PrPC TRFRET | VHR inh abs | SARS 3CLpro inh | PrPC confirm | LD9 tox
CCCc1nc(SCC(=O)Nc2cc(C)on2)c2ccccc2n1 | 11.4 | -22.3 | 7.9 | 122.9* | 11.9 | -2.8 | 120.4* | -10.4
CCc1nc(SCC(=O)NNC(=O)c2ccc(OC)cc2)c2ccccc2n1 | 10.1 | -22.6 | 7.7 | 108.8* | 8.5 | 4.7 | 116.3* | -10.2
O=C(Cc1ccc(-n2c(=O)c3ccccc3n(Cc3ccccc3F)c2=O)cc1)NCC1CCCO1 (stereo unspecified) | -0.9 | -22.6 | -33.5 | 67.4* | 7.6 | 2.5 | 3.8 | -3.6
CC(=O)Nc1ccc(C=NNc2nc3ccccc3s2)cc1 | 5.1 | . | . | . | . | . | . | .
C=CCn1c(SCc2c(C)noc2C)nc2cc(C(=O)O)ccc2c1=O | 3.0 | -17.9 | -2.2 | 4.7 | . | 2.6 | . | .
COC(=O)C1NC(C(NC(=O)COc2ccccc2)C(=O)NC2CC2)SC1(C)C (stereo unspecified) | 14.6 | . | . | . | . | . | . | .
CN(CC(=O)Nc1ccccc1Br)C(=O)c1ccc(COc2ccccc2)cc1 | -5.2 | -10.9 | -3.9 | 7.5 | -17.2 | 7.6 | . | .
Cc1cc2ccccc2n1CCNC(=O)c1cccs1 | -1.6 | -8.3 | -15.3 | 32.7* | -2.4 | 3.9 | 25.2* | -4.6
CC1CN(C(C)CO)C(=O)c2cc(NS(=O)(=O)c3cn(C)cn3)ccc2OC1CN(C)C(=O)Nc1ccc(C(F)(F)F)cc1 (stereo unspecified) | 1.9 | . | . | . | . | . | . | .
Cc1nn(Cc2ccc(Cl)c(Cl)c2)c(C)c1NC(=O)c1cc(-c2ccco2)on1 | 5.6 | -16.9 | -1.1 | 38.1* | 4.4 | 1.9 | 30.8* | 0.8
Cc1cc(C)cc(NC(=O)c2cccn2-c2ncc(C(F)(F)F)cc2Cl)c1 | -7.7 | -27.0 | -7.1 | 32.0* | 31.1 | 5.5 | 17.0 | 2.2
Cc1ccc(-c2cc(-c3ccccc3)nc(Cl)n2)cc1 | 10.1 | -14.1 | 1.5 | 0.6 | 29.7 | -3.4 | . | .
COC(=O)C1=C(c2ccc(-c3ccccc3)c(F)c2)CC2CCC1N2C(=O)NCCNC(C)=O (stereo unspecified) | -2.5 | . | . | . | . | . | . | .
CCOc1ccc(S(=O)(=O)NCCc2cn3ccccc3n2)cc1 | 4.1 | -9.2 | -8.1 | 4.0 | 26.3 | 3.1 | . | .
CCc1nc(SCC(=O)N2c3ccccc3Sc3ccccc32)c2ccccc2n1 | 6.4 | -24.0 | -9.2 | 46.1* | 25.0 | -4.6 | 89.2* | -7.7
O=C(c1ccco1)N1CCN(C(=O)c2cc(=O)[nH]c3ccccc23)CC1 | 2.7 | -21.2 | 4.5 | -5.7 | . | . | . | .
Cc1cc(C)c2sc(NNC(=O)c3ccc(S(=O)(=O)N4CCc5ccccc5C4)cc3)nc2c1 | 2.1 | 23.0 | -8.7 | 29.0* | -11.0 | 8.2 | 30.0* | 12.0*
